Assay results from PubChem BioAssay (Tox21).
Several values for one entry are separate records, joined by “and”; a condition that tells them apart may be missing. Equal values may be shown once. Results filed as inconclusive are left out. A call without a number means that no potency is given here. Where a structure was tested more than once in an assay, its records may differ in their call. Activity calls are given as the source filed them. Unless noted, calls follow the shape of the dose curve; as a rule, active = well fitted curve in the direction sought with a large enough effect in the repeat runs; inconclusive = weak or mixed curves; inactive = no such curve, though single readings can be large; an effect the other way counts as inactive or inconclusive.

Legend:
[1] = molecular target: Acetylcholinesterase (Homo sapiens) (UniProt P22303); assay: Acetylcholinesterase (AChE) small molecule antagonists: fluorescence cell-based qHTS assay (AID 1347398; calls by dose curve; also: nearly all actives have a fitted effect of over 50% in size); conditions: Potency: AChE activity
Chain of Acetylcholinesterase (Homo sapiens) (P22303 whole entry, looked up): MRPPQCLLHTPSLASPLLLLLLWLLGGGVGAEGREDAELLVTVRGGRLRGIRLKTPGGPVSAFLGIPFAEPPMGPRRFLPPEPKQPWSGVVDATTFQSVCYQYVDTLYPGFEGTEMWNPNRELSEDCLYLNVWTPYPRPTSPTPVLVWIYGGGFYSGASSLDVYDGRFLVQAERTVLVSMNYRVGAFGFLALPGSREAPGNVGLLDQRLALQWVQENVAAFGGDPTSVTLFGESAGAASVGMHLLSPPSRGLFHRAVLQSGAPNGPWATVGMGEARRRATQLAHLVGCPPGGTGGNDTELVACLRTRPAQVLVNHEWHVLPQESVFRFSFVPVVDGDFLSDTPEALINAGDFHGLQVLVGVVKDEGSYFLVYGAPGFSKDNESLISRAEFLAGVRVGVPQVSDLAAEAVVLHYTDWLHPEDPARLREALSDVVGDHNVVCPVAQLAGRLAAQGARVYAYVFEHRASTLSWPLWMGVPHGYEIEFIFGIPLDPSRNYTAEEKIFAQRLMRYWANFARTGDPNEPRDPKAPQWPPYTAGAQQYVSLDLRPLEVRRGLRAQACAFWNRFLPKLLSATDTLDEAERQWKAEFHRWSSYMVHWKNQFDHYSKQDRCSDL
In short: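 SH-SY5Y, 2,000 cells/well, attached overnight; cmpd 30 min 37 C; acetylthiocholine/Thiolite Green cocktail 40 min RT; fluorescence Ex/Em 490/520 nm.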

[2] = molecular target: Acetylcholinesterase (Homo sapiens) (UniProt P22303); assay: Acetylcholinesterase (AChE) small molecule antagonists: enzyme-based qHTS assay with human liver microsomes (AID 1347399; calls by dose curve; also: nearly all actives have a fitted effect of over 60% in size); conditions: Potency: qHTS inhibition
In short: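 Recombinant human AChE (50 mU/mL in the enzyme mix) and human liver microsomes (0.25 mg/mL final) were preincubated with compound and NADPH (0.25 mg/mL final) for 30 min at 37 C. Acetylthiocholine/DTNB was then added; thiocholine was read colorimetrically after 10 min at room temperature.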

[3] = molecular target: Cytochrome P450 2D6 (Homo sapiens) (UniProt P10635); assay: Cytochrome P450 Family 2 Subfamily D Member 6 (CYP2D6) small molecule antagonists: luciferase reporter qHTS assay (AID 1671196); also: nearly all actives have a fitted effect of over 50% in size; as to activity change, negative = inhibition: series mostly up to about 120 µM
Chain of Cytochrome P450 2D6 (Homo sapiens) (P10635 whole entry, looked up): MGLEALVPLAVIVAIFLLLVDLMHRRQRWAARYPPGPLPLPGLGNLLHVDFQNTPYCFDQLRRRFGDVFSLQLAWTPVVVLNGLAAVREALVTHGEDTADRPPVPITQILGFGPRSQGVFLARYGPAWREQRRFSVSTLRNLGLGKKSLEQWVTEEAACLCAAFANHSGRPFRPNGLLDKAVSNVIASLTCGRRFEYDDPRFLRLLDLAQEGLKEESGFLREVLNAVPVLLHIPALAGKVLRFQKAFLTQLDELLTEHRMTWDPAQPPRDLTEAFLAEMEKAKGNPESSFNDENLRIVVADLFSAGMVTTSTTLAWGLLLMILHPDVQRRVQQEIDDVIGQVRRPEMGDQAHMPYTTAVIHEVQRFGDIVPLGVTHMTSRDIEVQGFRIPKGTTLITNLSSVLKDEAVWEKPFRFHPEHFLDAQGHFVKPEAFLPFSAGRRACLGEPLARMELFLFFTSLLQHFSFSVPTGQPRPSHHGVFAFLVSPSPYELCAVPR
In short: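 Luminogenic proluciferin substrate, CYP2D6 enzyme; 10 min RT preincubation with compound, NADPH regeneration system added, 1 h RT. Stop/detection reagent, 20 min RT, luminescence read (RLU). Signal proportional to CYP activity.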

[4] = molecular target: Cytochrome P450 2C19 (Homo sapiens) (UniProt P33261); assay: Cytochrome P450 Family 2 Subfamily C Member 19 (CYP2C19) small molecule antagonists: luciferase reporter qHTS assay (AID 1671197); also: nearly all actives have a fitted effect of over 65% in size; as to activity change, negative = inhibition: series mostly up to about 120 µM
Chain of Cytochrome P450 2C19 (Homo sapiens) (P33261 whole entry, looked up): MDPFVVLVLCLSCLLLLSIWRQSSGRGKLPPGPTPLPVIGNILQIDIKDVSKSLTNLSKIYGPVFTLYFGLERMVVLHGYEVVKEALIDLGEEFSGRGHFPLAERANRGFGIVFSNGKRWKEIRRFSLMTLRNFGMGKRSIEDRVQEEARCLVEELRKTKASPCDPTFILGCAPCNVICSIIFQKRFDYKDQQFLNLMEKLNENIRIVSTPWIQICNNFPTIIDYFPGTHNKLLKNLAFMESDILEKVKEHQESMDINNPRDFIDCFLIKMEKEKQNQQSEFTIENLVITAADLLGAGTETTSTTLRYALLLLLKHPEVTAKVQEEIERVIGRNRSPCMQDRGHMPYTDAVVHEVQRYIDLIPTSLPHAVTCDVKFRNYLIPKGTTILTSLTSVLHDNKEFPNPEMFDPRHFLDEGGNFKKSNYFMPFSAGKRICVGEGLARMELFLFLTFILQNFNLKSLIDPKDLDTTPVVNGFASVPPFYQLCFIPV
In short: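 Quantitative high-throughput screen of the Tox21 library using CYP2C19 with proluciferin substrate. Reaction: NADPH regeneration, 37C, 1 h, after 10 min compound preincubation at room temperature. Readout: luminescence.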

[5] = molecular target: Cytochrome P450 2C9 (Homo sapiens) (UniProt P11712); assay: Cytochrome P450 Family 2 Subfamily C Member 9 (CYP2C9) small molecule antagonists: luciferase reporter qHTS assay (AID 1671198); also: nearly all actives have a fitted effect of over 50% in size; as to activity change, negative = inhibition: series mostly up to about 120 µM
Chain of Cytochrome P450 2C9 (Homo sapiens) (P11712 whole entry, looked up): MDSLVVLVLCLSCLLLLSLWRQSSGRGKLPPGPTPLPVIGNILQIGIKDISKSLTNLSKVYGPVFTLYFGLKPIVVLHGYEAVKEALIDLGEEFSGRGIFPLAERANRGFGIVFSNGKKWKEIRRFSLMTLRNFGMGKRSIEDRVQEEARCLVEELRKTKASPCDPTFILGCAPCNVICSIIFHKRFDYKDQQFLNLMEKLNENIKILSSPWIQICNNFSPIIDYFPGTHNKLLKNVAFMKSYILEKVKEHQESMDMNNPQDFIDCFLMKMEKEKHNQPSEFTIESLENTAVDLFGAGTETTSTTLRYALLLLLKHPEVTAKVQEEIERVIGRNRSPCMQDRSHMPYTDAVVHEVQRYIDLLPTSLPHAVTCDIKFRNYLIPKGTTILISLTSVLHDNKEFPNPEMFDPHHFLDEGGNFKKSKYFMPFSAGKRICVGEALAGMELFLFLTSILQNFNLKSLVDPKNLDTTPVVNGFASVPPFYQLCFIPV
In short: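 P450-Glo proluciferin substrate with CYP2C9 enzyme; 10 min RT preincubation, then NADPH regeneration 1 h at 37C; luciferin detection reagent 20 min RT, luminescence in relative luminescence units.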

[6] = molecular target: Cytochrome P450 1A2 (Homo sapiens) (UniProt P05177); assay: Cytochrome P450 Family 1 Subfamily A Member 2 (CYP1A2) small molecule antagonists: luciferase reporter qHTS assay (AID 1671199); also: nearly all actives have a fitted effect of over 50% in size; as to activity change, negative = inhibition: series mostly up to about 120 µM
Chain of Cytochrome P450 1A2 (Homo sapiens) (P05177 whole entry, looked up): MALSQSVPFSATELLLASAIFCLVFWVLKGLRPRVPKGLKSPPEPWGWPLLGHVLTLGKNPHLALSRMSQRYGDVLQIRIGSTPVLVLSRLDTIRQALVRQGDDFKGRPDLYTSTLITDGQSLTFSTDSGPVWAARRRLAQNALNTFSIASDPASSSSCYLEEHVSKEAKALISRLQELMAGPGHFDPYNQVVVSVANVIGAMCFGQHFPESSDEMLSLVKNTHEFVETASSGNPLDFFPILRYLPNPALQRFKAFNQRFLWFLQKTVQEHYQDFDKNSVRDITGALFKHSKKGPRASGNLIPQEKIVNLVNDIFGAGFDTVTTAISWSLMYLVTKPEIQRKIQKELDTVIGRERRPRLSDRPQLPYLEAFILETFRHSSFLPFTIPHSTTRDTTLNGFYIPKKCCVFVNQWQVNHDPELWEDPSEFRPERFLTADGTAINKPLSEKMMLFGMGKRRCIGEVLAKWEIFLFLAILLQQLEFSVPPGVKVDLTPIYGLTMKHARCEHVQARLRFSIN
In short: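 Luminescence readout (relative luminescence units) after luciferin detection reagent, 20 min RT. Preceded by 1 h room-temperature CYP1A2 reaction with NADPH regeneration solution following 10 min compound preincubation with enzyme and proluciferin substrate. Furafylline positive control.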

[7] = molecular target: Voltage-gated inwardly rectifying potassium channel KCNH2 (Homo sapiens) (UniProt Q12809); assay: Human Ether-a-go-go-Related Gene (hERG) channel small molecule antagonists: fluorescence cell-based qHTS assay (AID 1671200); also: nearly all actives have a fitted effect of over 50% in size;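 as to activity change, negative = inhibition: hERG-expressing U2OS cells given a thallium stimulus after FluxOR II dye loading; series mostly up to about 77 µM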
Chain of Voltage-gated inwardly rectifying potassium channel KCNH2 (Homo sapiens) (Q12809 whole entry, looked up): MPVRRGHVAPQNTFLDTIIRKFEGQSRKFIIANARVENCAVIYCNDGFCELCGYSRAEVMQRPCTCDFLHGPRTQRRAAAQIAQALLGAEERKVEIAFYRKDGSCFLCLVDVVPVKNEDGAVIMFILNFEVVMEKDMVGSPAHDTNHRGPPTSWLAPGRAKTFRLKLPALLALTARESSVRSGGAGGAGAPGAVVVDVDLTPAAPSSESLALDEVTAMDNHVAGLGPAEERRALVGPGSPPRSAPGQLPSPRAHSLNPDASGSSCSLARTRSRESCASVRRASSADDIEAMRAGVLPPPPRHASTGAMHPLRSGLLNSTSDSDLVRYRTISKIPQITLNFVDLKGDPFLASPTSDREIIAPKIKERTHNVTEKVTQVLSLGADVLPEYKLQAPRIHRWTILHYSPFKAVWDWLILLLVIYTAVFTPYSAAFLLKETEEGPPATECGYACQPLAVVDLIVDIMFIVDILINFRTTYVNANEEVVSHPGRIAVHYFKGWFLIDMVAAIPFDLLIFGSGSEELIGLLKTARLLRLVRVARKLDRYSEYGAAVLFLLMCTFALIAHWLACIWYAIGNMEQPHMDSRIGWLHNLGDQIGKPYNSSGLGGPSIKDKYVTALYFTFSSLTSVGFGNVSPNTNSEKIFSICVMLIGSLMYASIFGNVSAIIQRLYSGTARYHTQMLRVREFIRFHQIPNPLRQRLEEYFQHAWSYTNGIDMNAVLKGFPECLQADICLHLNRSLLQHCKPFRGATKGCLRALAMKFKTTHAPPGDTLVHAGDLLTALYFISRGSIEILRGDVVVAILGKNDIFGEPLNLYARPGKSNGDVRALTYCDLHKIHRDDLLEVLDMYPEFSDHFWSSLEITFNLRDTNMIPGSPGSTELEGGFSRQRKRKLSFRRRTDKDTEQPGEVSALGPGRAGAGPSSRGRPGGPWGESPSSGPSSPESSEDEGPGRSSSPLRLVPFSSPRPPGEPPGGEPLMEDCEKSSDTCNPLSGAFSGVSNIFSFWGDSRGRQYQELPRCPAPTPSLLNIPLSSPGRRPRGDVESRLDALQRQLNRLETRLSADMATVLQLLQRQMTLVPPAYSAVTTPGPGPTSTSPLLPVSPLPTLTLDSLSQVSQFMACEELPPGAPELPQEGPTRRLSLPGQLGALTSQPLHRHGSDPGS
In short: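 Channel function was assessed by thallium flux. Cells seeded the previous day and kept at 37 C took up FluxOR II dye over 1 h in the dark at room temperature, then sat another 10 min before stimulation.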

[8] = molecular target: Cytochrome P450 3A4 (Homo sapiens) (UniProt P08684); assay: Cytochrome P450 Family 3 Subfamily A Member 4 (CYP3A4) small molecule antagonists: luciferase reporter qHTS assay (AID 1671201); also: nearly all actives have a fitted effect of over 50% in size; as to activity change, negative = inhibition: series mostly up to about 120 µM
Chain of Cytochrome P450 3A4 (Homo sapiens) (P08684 whole entry, looked up): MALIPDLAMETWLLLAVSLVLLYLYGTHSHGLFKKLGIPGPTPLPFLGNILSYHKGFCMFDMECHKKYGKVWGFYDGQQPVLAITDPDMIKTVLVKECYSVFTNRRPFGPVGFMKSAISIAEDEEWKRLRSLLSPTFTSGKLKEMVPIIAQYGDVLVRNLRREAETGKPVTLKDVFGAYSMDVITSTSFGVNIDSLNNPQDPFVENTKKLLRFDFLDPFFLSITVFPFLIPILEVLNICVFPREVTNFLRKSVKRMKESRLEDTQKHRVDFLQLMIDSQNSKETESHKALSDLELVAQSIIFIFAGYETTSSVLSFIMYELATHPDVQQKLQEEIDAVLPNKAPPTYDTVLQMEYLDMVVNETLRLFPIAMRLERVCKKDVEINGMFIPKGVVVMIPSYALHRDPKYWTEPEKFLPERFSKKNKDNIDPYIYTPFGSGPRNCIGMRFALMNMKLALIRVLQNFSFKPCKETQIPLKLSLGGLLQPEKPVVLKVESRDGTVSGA
In short: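 Compounds in DMSO were pin-transferred onto CYP3A4 enzyme-substrate mix and held 10 min at room temperature. NADPH regenerating solution started the reaction for 1 h; luciferin detection reagent stopped it, and luminescence was read after 20 min.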
Potency is read from the fitted curve at half-maximal effect.

Structure (SMILES) | Potency [1] | Potency [2] | Potency [3] | Potency [4] | Potency [5] | Potency [6] | Potency [7] | Potency [8] | activity change, negative = inhibition [3]
NC(=O)CN1CCCC1=O | inactive | inactive | inactive | inactive | inactive | inactive | inactive | inactive | –
CCCCCCCCCc1ccc(O)cc1 | – | inactive | inactive | 6.39 µM (active) and 10 µM (active) | 20.2 µM (active) and 31.7 µM (active) | inactive and 39.9 µM (active) | inactive | – | –
CNC(=S)S | inactive | inactive | inactive | 38.9 µM (active) | 61.7 µM (active) | inactive | inactive | inactive | –
ClC(Cl)=C(Cl)C(Cl)=C(Cl)Cl | – | inactive | inactive | inactive | inactive | inactive | inactive | inactive | –
CSc1nc(NC(C)C)nc(NC(C)C)n1 | inactive | inactive | inactive | 39.8 µM (active) and 71 µM (active) | – | 17.8 µM (active) | inactive | inactive | –
CCOP(=S)(OCC)OP(=S)(OCC)OCC | 10.3 µM (active) and 11.2 µM (active) | 36.5 µM (active) and 20 µM (active) | inactive | 8.18 µM (active) and 17.8 µM (active) | 32.6 µM (active) and 35.6 µM (active) | – | inactive | 32.6 µM (active) and 39.9 µM (active) | –
CC(C)(O)C(=O)Nc1ccc([N+](=O)[O-])c(C(F)(F)F)c1 | inactive | inactive | – | 18.2 µM (active) and 26 µM (active) | 25.7 µM (active) and 29.2 µM (active) | 7.25 µM (active) and 6.53 µM (active) | inactive | 40.8 µM (active) | –
CNC(=O)CSP(=S)(OC)OC | inactive | inactive | inactive and 35.5 µM (active) | 10.3 µM (active) and 20 µM (active) | 36.6 µM (active) and 20 µM (active) | – | inactive | – | –
O=C(O)CF | inactive | inactive | inactive | inactive | inactive | inactive | inactive | inactive | –
O=P(OCCCl)(OCCCl)OCCCl | inactive | inactive | inactive | 70.4 µM (active) | – | 35.3 µM (active) and 35.6 µM (active) | inactive | inactive | –
Oc1ccc(Cl)cc1Cl | – | inactive | inactive | 70.5 µM (active) and inactive | inactive | 35.3 µM (active) and 39.9 µM (active) | inactive | inactive | –
CC(C)(c1ccccc1)c1ccc(O)c(C(C)(C)c2ccccc2)c1 | inactive | inactive | 25 µM (active) and 35.6 µM (active) | 5.59 µM (active) and 3.56 µM (active) | 3.96 µM (active) and 2.83 µM (active) | 35.3 µM (active) and 35.6 µM (active) | – | 8.86 µM (active) and 6.33 µM (active) | –
ClCC(Cl)CCl | – | inactive | 28.5 µM (active) and inactive | inactive | inactive | 44.8 µM (active) | inactive | inactive | –
CCC1(c2ccc(N)cc2)CCC(=O)NC1=O (centres undefined) | inactive | inactive | inactive | inactive | inactive | inactive | inactive | 31.7 µM (active) and 13.8 µM (active) | –
c1ccc2c(c1)Nc1ccccc1S2 | – | inactive | inactive | 2.24 µM (active) and 8.71 µM (active) | inactive | 731 nM (active) and 645 nM (active) | inactive | – | –
CC1(C)Cc2cccc(O)c2O1 | inactive | inactive | inactive | inactive | inactive | – | inactive | inactive | –
CCC[CH2][Sn]([Cl])([CH2]CCC)[CH2]CCC | – | inactive | 634 nM (active) and 2 µM (active) | 2.01 µM (active) and 2.24 µM (active) | 14.2 µM (active) and 15.9 µM (active) | 40 µM (active) | 12.3 µM (active) and 6.92 µM (active) | 15.9 µM (active) and 20 µM (active) | –
CC(C)(c1ccccc1)c1ccc(O)cc1 | – | inactive | inactive | inactive | 11.2 µM (active) and 12.6 µM (active) | inactive | inactive | inactive | –
O=NN(c1ccccc1)c1ccccc1 | inactive | inactive | 21.9 µM (active) and inactive | 39 µM (active) and 35.6 µM (active) | 34.8 µM (active) and 63.3 µM (active) | 34.8 µM (active) | inactive | inactive | –
O=C1CCCO1 | – | inactive | inactive | inactive | inactive | 34.7 µM (active) and inactive | inactive | inactive | –

Structure (SMILES) | Potency [1] | Potency [2] | Potency [3] | Potency [4] | Potency [5] | Potency [6] | Potency [7] | Potency [8] | activity change, negative = inhibition [3]
CC(C)=CC1C(C(=O)OCc2cccc(Oc3ccccc3)c2)C1(C)C (centres undefined) | inactive | inactive | 39.9 µM (active) and inactive | 7.96 µM (active) | 3.17 µM (active) and 3.09 µM (active) | – | inactive | inactive | –
C[N+](C)(C)C | inactive | inactive | inactive | inactive | inactive | inactive | – | inactive | –
C=CC(Cl)CCl (centres undefined) | inactive | inactive | inactive | 40.7 µM (active) and inactive | – | – | inactive | inactive | –
N#CCCCCC#N | inactive | inactive | inactive | 72.5 µM (active) and inactive | inactive | – | inactive | inactive | –
N#Cc1nn(-c2c(Cl)cc(C(F)(F)F)cc2Cl)c(N)c1S(=O)C(F)(F)F (centres undefined) | – | inactive | 11.3 µM (active) and 6.17 µM (active) | 5.06 µM (active) and 9.77 µM (active) | 2.01 µM (active) and 3.09 µM (active) | inactive | inactive | – | –
CCC(=O)Nc1ccc(Cl)c(Cl)c1 | – | inactive | 36.3 µM (active) | 22.9 µM (active) and 35.6 µM (active) | 64.6 µM (active) and 63.3 µM (active) | 5.13 µM (active) and 7.1 µM (active) | inactive | – | –
N#Cc1c(Cl)c(Cl)c(Cl)c(C#N)c1Cl | – | inactive | 34.9 µM (active) and inactive | 17.5 µM (active) and 22.4 µM (active) | 5.53 µM (active) and 5.64 µM (active) | 984 nM (active) and 1 µM (active) | inactive | 984 nM (active) and 1.26 µM (active) | –
CCCCC(C#N)(Cn1cncn1)c1ccc(Cl)cc1 (centres undefined) | inactive | inactive | – | 794 nM (active) and 633 nM (active) | 28.2 µM (active) and 25.2 µM (active) | – | inactive | 158 nM (active) and 224 nM (active) | –
C[C@]12CC[C@H]3[C@@H](CCC4=CC(=O)CC[C@@H]43)[C@@H]1CC[C@@H]2O | inactive | inactive | inactive | 39.6 µM (active) and 8.71 µM (active) | inactive | inactive | inactive | inactive | –
CC(C)COC(=O)c1ccccc1C(=O)OCC(C)C | inactive | inactive | inactive | 10 µM (active) and 11.2 µM (active) | 28.3 µM (active) and 11.2 µM (active) | 12.6 µM (active) and 8.94 µM (active) | – | inactive | –
CCCCCCCCCC(CC)c1ccc(S(=O)(=O)O)cc1 (centres undefined) | inactive | inactive | inactive and 50.2 µM (active) | 40.1 µM (active) and inactive and 35.6 µM (active) | – | 63.2 µM (active) and inactive and 63.3 µM (active) | inactive | inactive | –
CC(C)CON=O | inactive | inactive | – | inactive | inactive | – | inactive | inactive | 2.15% [at 23.6 µM] (inactive)
CCCCOCC1CO1 (centres undefined) | 899 nM (active) and inactive | 63.7 µM (active) and inactive | inactive | inactive | inactive | inactive | inactive | inactive | –
CC(C)Nc1nc(Cl)nc(NC(C)C)n1 | inactive and 31.7 µM (active) | inactive | inactive | inactive and 35.6 µM (active) | inactive | 10 µM (active) and 20 µM (active) | inactive | inactive | –
c1ccc(C2CO2)cc1 (centres undefined) | inactive | inactive | inactive | inactive and 35.6 µM (active) | inactive and 71 µM (active) | inactive | inactive | inactive | –
CCOC(=O)c1ccccc1N | – | inactive | inactive | inactive | inactive | 28.1 µM (active) and 31.7 µM (active) | inactive | inactive | –
S=c1[nH]c2ccccc2[nH]1 | – | inactive | inactive | 39.9 µM (active) | inactive | 35.7 µM (active) and 35.6 µM (active) | inactive | 5.65 µM (active) and 7.96 µM (active) | –
OC(c1ccc(Cl)cc1)(c1cncnc1)c1ccccc1Cl (centres undefined) | inactive | inactive | 36.2 µM (active) and 35.6 µM (active) | 229 nM (active) and 283 nM (active) | 7.23 µM (active) and 6.33 µM (active) | – | 49.8 µM (active) and 54.9 µM (active) | 182 nM (active) and 224 nM (active) | –
CC(C)=CC1C(C(=O)OCN2C(=O)C3=C(CCCC3)C2=O)C1(C)C (centres undefined) | – | inactive | 22.4 µM (active) and 15.5 µM (active) | 8.94 µM (active) and 3.89 µM (active) | 35.6 µM (active) and 27.5 µM (active) | inactive | 38.9 µM (active) | – | –
